Consider 7 sequences from the supplement of paper PMC6555819.

Common to all, as to assay: PBM binding z-score (relative to random genomic background probes); higher = stronger binding; sequences stand for … in GC…GCGATTGACAGCGTAGAATGAAGG
Experiment [1] relates to FXR:RXRa (NR concentration 270 nM, RXRa partner concentration 90 nM). The gist of the method:
(§1)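 Binding buffer was PBS pH 7.4 with 2% milk, 0.02% Triton X-100, 1 mM DTT, 0.2 mg/mL BSA and 0.4 mg/ml salmon testes DNA. In it, ligand-free nuclear receptor dimers were incubated 1 h on custom Agilent 4×180K protein-binding microarrays carrying double-stranded probes. Antibodies against each partner (one per run) detected binding, and z-scores were calculated against random background probes after regression normalization of scanned fluorescence.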

Experiment [2] relates to LXRa:RXRa (NR concentration 270 nM, RXRa partner concentration 90 nM). The gist of the method:
as §1

For experiment [3], the system named is LXRa homodimer (NR concentration 270 nM). The gist of the method:
as §1

The test system of experiment [4] is LXRb:RXRa (NR concentration 270 nM, RXRa partner concentration 90 nM). The gist of the method:
as §1

For experiment [5], the system named is LXRb homodimer (NR concentration 270 nM). The gist of the method: as §1
Experiment [6] relates to PPARa:RXRa (NR concentration 270 nM, RXRa partner concentration 90 nM). An outline of the steps:
as §1

In experiment [7] the test system is PPARg:RXRa (NR concentration 180 nM, RXRa partner concentration 90 nM). The gist of the method:
as §1

Experiment [8] concerns PPARg:RXRa 270nM:90nM, anti-RXR (NR concentration 270 nM, RXRa partner concentration 90 nM). An outline of the steps:
as §1

For experiment [9], the system named is PPARg:RXRa 30nM:10nM, anti-RXR (NR concentration 30 nM, RXRa partner concentration 10 nM). The gist of the method:
as §1

Experiment [10] relates to PPARg:RXRa 90nM:30nM, anti-RXR (NR concentration 90 nM, RXRa partner concentration 30 nM). An outline of the steps:
as §1

Experiment [11] deals with PPARg:RXRa DBDmut IVT, anti-RXR (DBD mutation: RXRa K156A/R161A, NR concentration 270 nM, RXRa partner concentration 90 nM). An outline of the steps:
as §1

Experiment [12] concerns PPARg:RXRa IVT, anti-PPARg (NR concentration 270 nM, RXRa partner concentration 90 nM). The gist of the method:
as §1

Experiment [13] deals with PPARg DBDmut:RXRa IVT, anti-PPARg (DBD mutation: PPARg1 K132A/R137A, NR concentration 270 nM, RXRa partner concentration 90 nM). An outline of the steps:
as §1

Experiment [14] deals with PPARg DBDmut IVT, anti-PPARg (DBD mutation: PPARg1 K132A/R137A, NR concentration 270 nM). An outline of the steps: as §1
Experiment [15] concerns PPARg homodimer (NR concentration 180 nM). An outline of the steps:
as §1

The subject of experiment [16] is PXR:RXRa (NR concentration 270 nM, RXRa partner concentration 90 nM). The gist of the method: as §1
Experiment [17] deals with PXR homodimer (NR concentration 270 nM). An outline of the steps:
as §1

For experiment [18], the system named is RARa:RXR (NR concentration 270 nM, RXRa partner concentration 90 nM). An outline of the steps: as §1
For experiment [19], the system named is RARa homodimer (NR concentration 270 nM). An outline of the steps: as §1
The test system of experiment [20] is RARb:RXRa (NR concentration 270 nM, RXRa partner concentration 90 nM). An outline of the steps: as §1

TCCAGTAGGTTACCAATGGGGCATTCAGCTTTCT: the PBM binding z-score in [1] is 0.247; in experiment [2], 1.53; in [3], -0.513; in experiment [4], 0.676; in experiment [5] it was -0.862; in experiment [6] it was 1.6. The PBM binding z-score was found to be 1.15 in experiment [7]; 2.54 in experiment [8]; 2.63 in experiment [9]; 2.39 in experiment [10]; 4.6 in experiment [11]; 4.34 in [12]. Also, the PBM binding z-score is -0.355 in experiment [13]; -0.253 in [14]; 0.0888 in [15]; 0.286 in [16]; -0.589 in experiment [17]; 0.451 in [18]. The PBM binding z-score in experiment [19] is -0.883; in [20], 1.31.

Consider ACAGACAGGTGATTGAAGGTAACTCAGCTGGACG, for which the PBM binding z-score in experiment [1] was 0.407; in experiment [2], 0.000463; in experiment [3], -0.444; in experiment [4], -0.451; in experiment [5], -0.457; in [6] it was 0.0856. Further, the PBM binding z-score is 0.626 in experiment [7]; -0.0372 in [8]; 0.0722 in [9]; -0.274 in [10]; 0.234 in [11]; 0.403 in experiment [12]. Further, the PBM binding z-score is -0.375 in experiment [13]; -0.0689 in experiment [14]; 0.449 in [15]; -0.285 in experiment [16]; -0.239 in experiment [17]; 0.452 in experiment [18]. In addition, the PBM binding z-score in [19] is -0.476; in [20] it was 0.303.

With ATGTCTAGGTAACCAAGTTCAGTGAATGCCGAAC, the PBM binding z-score in experiment [1] amounted to 0.425; in [2] it was 0.708; in [3] it was 0.547; in [4] it was 0.184; in [5] it was 0.286; in experiment [6] it was 1.08. Also, the PBM binding z-score in experiment [7] is 0.622; in experiment [8], 0.664; in experiment [9], -0.0406; in experiment [10], 0.432; in experiment [11] it was 2.35; in experiment [12], 2.35. For the same sequence, the PBM binding z-score in experiment [13] is 0.0462; in experiment [14] it was -0.029; in [15] it was 0.338; in [16] it was 2; in experiment [17], 1.53; in experiment [18], 0.884. For the same sequence, the PBM binding z-score in [19] is -0.202; in experiment [20], 1.21.

Turning to CGTCAAAGTCCAACTAAGGTAACGTAAAGCACGC, the PBM binding z-score is 0.904 in experiment [1]; 0.0247 in [2]; 0.14 in experiment [3]; -0.00355 in [4]; 0.104 in [5]; 0.088 in [6]. Moreover, the PBM binding z-score in [7] is 0.536; in experiment [8], -0.0783; in [9] it was -0.0174; in [10] it was 0.18; in [11] it was 0.179; in experiment [12] it was 0.394. The PBM binding z-score in experiment [13] was 0.436; in experiment [14], -0.503; in [15], 0.498; in experiment [16], 0.234; in [17], 0.179; in [18] it was 1.23. Besides, the PBM binding z-score in experiment [19] was found to be 0.41; in [20], 1.9.

CCGAGTAGGTTATGGGGAATTCAGGCAACGGTGA: the PBM binding z-score worked out at 0.109 in [1]; 0.544 in experiment [2]; 0.111 in [3]; 0.918 in [4]; 0.311 in experiment [5]; 1.23 in experiment [6]. The PBM binding z-score in experiment [7] came out at 1.46; in [8], 2.43; in experiment [9], 0.671; in [10], 1.48; in experiment [11] it was 3.51; in [12], 2.6. For the same sequence, the PBM binding z-score in experiment [13] was -0.221; in experiment [14], 0.307; in experiment [15] it was 1.64; in experiment [16] it was 0.204; in experiment [17] it was 0.469; in experiment [18] it was 0.654. Moreover, the PBM binding z-score came to 0.587 in experiment [19] and 0.784 in [20].

On to CGAACTAGATCATCCAGGACAGTGAATACATTGA, for which the PBM binding z-score in experiment [1] was 0.155; in [2], -0.152; in experiment [3], 0.195; in experiment [4], -0.18; in [5] it was 0.286; in experiment [6], -0.169. For the same sequence, the PBM binding z-score in [7] is 0.554; in experiment [8], -0.19; in [9], 0.138; in [10] it was -0.219; in experiment [11] it was 2.02; in experiment [12], 1.22. For the same sequence, the PBM binding z-score in [13] is 0.762; in experiment [14], 0.684; in experiment [15], 0.315; in experiment [16] it was -0.222; in [17] it was 0.306; in experiment [18], 0.105. Moreover, the PBM binding z-score is 1.19 in experiment [19] and -0.2 in [20].

Take ATAACGAGGGCAATGAGTTGATAGCACGGGTGGC: the PBM binding z-score in experiment [1] was 0.269; in [2], 0.688; in experiment [3], -0.402; in experiment [4] it was 0.00885; in experiment [5], 0.11; in experiment [6] it was 1.23. For the same sequence, the PBM binding z-score is 1.8 in experiment [7]; 1.31 in experiment [8]; 0.221 in [9]; 0.999 in experiment [10]; 3.37 in experiment [11]; 2.77 in experiment [12]. Further, the PBM binding z-score in [13] was found to be 1.02; in experiment [14], 0.667; in experiment [15], 0.411; in [16], 2; in experiment [17], 5.03; in [18] it was 0.222. In addition, the PBM binding z-score in experiment [19] was -0.438; in [20] it was 2.02.
